# Experimental data reported in PubChem BioAssay (NCATS).
# Several values for one entry are separate records, joined by “and”; a condition that tells them apart may be missing. Equal values may be shown once. Records with an inconclusive call do not appear. A number with no mark means an inactive call. Calls follow the shape of the dose curve; as a rule, active = well fitted inhibition curve with a large enough effect in the signal ratio, with a control signal flat (not every such curve was filed as active); inconclusive = small, poorly fitted or top-dose-only effect, or effect the other way, or a change in a side signal; inactive = flat fitted curve, though single readings scatter; the % refers to the signal ratio.
# Biological target: Thyroid hormone receptor beta (Homo sapiens) (UniProt P10828)
# Assay: qHTS assay for small molecule antagonists of thyroid hormone receptor beta signaling (AID 588547);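 also: cells stimulated with 0.4 nM T3 agonist during compound exposure; series mostly up to about 77 µM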
# Conditions: TR-UAS-bla HEK293, beta-lactamase ratio, antagonist mode, 18 h
# From the text: NIH Chemical Genomics Center [NCGC] U.S. Environmental Protection Agency [EPA] National Institutes of Environmental Health Sciences [NIEHS] National Toxicology Program [NTP] NCGC Assay Overview Thyroid hormone receptor (TR) belongs to nuclear hormone receptor superfamily. There are two subtypes for TR: TR-alpha and TR-beta. TR-beta plays a major role in regulating plasma cholesterol levels and it mediates the biological activities of thyroid hormone. Screening environmental chemicals on TR-beta signaling will provide important information for the mechanism of compound action.
# NCGC Assay Protocol Summary Using a beta-lactamase reporter-gene under control of the TR response element, a cell-based assay [GeneBLAzer TR-UAS-bla-GripTite assay developed by Invitrogen] was used to measure TR-beta signaling in antagonist mode. TR-UAS-bla-GripTite HEK 293 cells were used with assay medium containing 2% charcoal/dextran FBS, 0.1 mM NEAA and 1 mM sodium pyruvate. The assay was performed in clear bottom black Greiner 1536-well plates. Library compounds were measured for their ability to inhibit the reporter gene activity. Compounds were screened in a titration series in 1536-well format. The fluorescence intensity (405 nm excitation, 460/530 nm emission) was measured using an EnVision plate reader. […] Concentration-response titration points for each compound were fitted to the Hill equation yielding concentrations of half-maximal inhibition (IC50) and maximal response (efficacy) values. qHTS protocol for TR-beta beta-lactamase assay in antagonist mode [Step] [Parameter] [Value] [Description] 1. Reagent; 5 uL; 2500 cells/well 2. Incubation; 37 C for 4 hrs 3. Compounds; 23 nL; 0.59 nM to 92 uM 4. Controls (DMSO); 23 nL 5. Agonist (Stimulator); 1uL; T3 at 0.4nM (final) concentrations 6. Incubation; 37 C for 18 hrs 7. Detection reagent; 1 uL of CCF4-dye 8. Incubation; RT for 2 hrs 9. Detection; Fluorescence; Envision plate reader
# % is scaled to controls: 0 for no effect and ±100 for the full control effect.
# Sequence of Thyroid hormone receptor beta (Homo sapiens) (P10828 whole entry, looked up): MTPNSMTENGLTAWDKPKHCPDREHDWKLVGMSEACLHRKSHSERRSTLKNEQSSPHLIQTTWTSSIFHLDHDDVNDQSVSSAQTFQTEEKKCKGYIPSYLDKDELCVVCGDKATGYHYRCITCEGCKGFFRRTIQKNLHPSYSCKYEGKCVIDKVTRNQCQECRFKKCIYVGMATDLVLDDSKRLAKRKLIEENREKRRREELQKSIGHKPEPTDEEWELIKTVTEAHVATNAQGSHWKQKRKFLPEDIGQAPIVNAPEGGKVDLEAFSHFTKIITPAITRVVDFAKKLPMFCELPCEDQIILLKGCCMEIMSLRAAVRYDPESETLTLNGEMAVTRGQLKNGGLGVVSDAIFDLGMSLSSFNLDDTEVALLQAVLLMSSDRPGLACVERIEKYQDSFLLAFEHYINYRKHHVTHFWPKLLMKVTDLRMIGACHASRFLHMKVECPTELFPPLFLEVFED
row,SMILES,activity change % (negative = inhibition)
1,BrCC(Br)(Br)Br,-15.5%
2,ClC(Br)Br,16%
3,NNC(N)=S,4.76%
4,BrCC(Br)C1CCC(Br)C(Br)C1 (stereo not given),5.99%
5,Cc1cccc(N)c1C,2.82%
6,CC(=O)NNc1ccccc1,-1.14%
7,O=[N+]([O-])c1cc(Cl)c(Cl)cc1Cl,5.06%
8,Cc1ccccc1[N+](=O)[O-],6.46%
9,C=CC(=O)OC,-6.86%
10,CC(C)OS(C)(=O)=O,8.49%
11,O=S(=O)(O)F,10%
12,Cc1ccc(OP(=O)(Oc2ccc(C)cc2)Oc2ccc(C)cc2)cc1,-7.32% and 3.64%
13,CN(C)c1ccccc1,-1.14%
14,CCC/C=N/O,3.59%
15,O=[N+]([O-])c1ccccc1O,-16.2%
16,CCOP(=S)(OCC)Oc1nc(Cl)c(Cl)cc1Cl,4.5% and 5.64% and -7.44%
17,CCCBr,3.13%
18,CCCCC#N,-12.9%
19,OCCCCO,10.4%
20,C=CCOCC1CO1 (stereo not given),1.27%

row,SMILES,activity change % (negative = inhibition)
1,N#CCCCCC#N,-18.7%
2,Nc1ccc2ccccc2c1,-16.4%
3,FC(Cl)(Cl)Cl,-7.45%
4,Cl/C=C/Cl,-4.77%
5,ClC(Cl)c1ccccc1,-1.09%
6,O=c1ccc(=O)[nH][nH]1,-3.55%
7,O=[N+]([O-])c1ccc2c3c(cccc13)CC2,-2.33% and 7.31%
8,N#CC(O)c1ccccc1 (stereo not given),8.13%
9,BrC(Br)Br,-8.09%
10,Clc1cccc(Cl)c1Cl,-6.61% and -16.3%
11,Clc1ccccc1,8.57%
12,Cc1ccc(N)cc1C,9.98%
13,O=S(=O)(Cl)c1ccccc1,-1.94% and -0.791%
14,Clc1cc(Cl)c(Cl)c(Cl)c1,-16.6%
15,S=C1NCCN1,-23.2% and -6.83%
16,COC(C)(C)C,-17.3%
17,COc1cc(-c2ccc(N)c(OC)c2)ccc1N,4.52% and 5.28% and -5.71%
18,O=C(O)CBr,11.6%
19,O=C(O)c1cc(Cl)ccc1Cl,12.5%
20,ClC=CCl,-5.48%
